Counter-ions that a name gives are not always drawn.
The molecules below were run on NCI-H1688 (assay: inhibition of cell viability relative to untreated control (fraction); higher = stronger growth inhibition, active = 0.5 or more). Details: 30 µM; 24 h.
In short: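 Values are inhibition of cell viability expressed as a fraction, derived from viability normalised to untreated cells. NCI-H1688 small cell lung cancer cells in 96-well plates were exposed to a natural compound library (TargetMol) at 30 µM for 24 h at 37°C with 5% CO2, and Cell Counting Kit-8 absorbance at 450 nm was then read.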

SMILES	inhibition of cell viability
COc1cc(O)c2c(c1)C(=O)c1cc(C)cc(O)c1C2=O [Rheochrysidin]	0.0809 (inactive)
O=C(O)C=CC=Cc1ccccc1 [5-Phenyl-2,4-pentadienoic acid]	-0.102 (inactive)
O=c1cc(-c2ccc(O)cc2)oc2cc(O)cc(O)c12 [Apigenin]	0.487 (inactive)
CC[C@]12CCCN3CCc4c(n(c5ccccc45)[C@@](O)(C(=O)OC)C1)[C@@H]32 [Vincamine]	0.408 (inactive)
CC(C)=CCOc1c2ccoc2cc2oc(=O)ccc12 [Isoimperatorin]	-0.0286 (inactive)
C1CCN2C[C@@H]3C[C@@H](CN4CCCC[C@@H]34)[C@H]2C1 [(-)-Sparteine sulfate pentahydrate]	0.237 (inactive)
COc1ccc(-c2coc3cc(O)ccc3c2=O)cc1 [Formononetin]	0.0427 (inactive)
NC(=O)NC1NC(=O)NC1=O (configuration not stated) [Allantoin]	0.00777 (inactive)
COc1ccc(-c2cc(=O)c3c(O)cc(O)cc3o2)cc1O [Diosmetin]	0.314 (inactive)
CC(=O)N[C@H]1[C@H]([C@H](O)[C@H](O)CO)OC(O)(C(=O)O)C[C@@H]1O (some centres not stated) [N-Acetylneuraminic acid]	-0.0072 (inactive)
CC[C@H](CC[C@@H](C)[C@H]1CC[C@H]2[C@@H]3CC=C4C[C@@H](O)CC[C@]4(C)[C@H]3CC[C@]12C)C(C)C [Beta-Sitosterol]	0.185 (inactive)
O=c1cc(-c2ccccc2)oc2cc(O)cc(O)c12 [Chrysin]	0.197 (inactive)
NCCC[C@H](N)C(=O)O [L-Ornithine]	-0.0432 (inactive)
C=CC[C@@H]1/C=C(\C)C[C@H](C)C[C@H](OC)[C@H]2O[C@@](O)(C(=O)C(=O)N3CCCC[C@H]3C(=O)O[C@H](/C(C)=C/[C@@H]3CC[C@@H](O)[C@H](OC)C3)[C@H](C)[C@@H](O)CC1=O)[C@H](C)C[C@@H]2OC [Tacrolimus (FK506)]	0.0216 (inactive)
C[C@@H]1O[C@@H](OC[C@H]2O[C@@H](Oc3c(-c4ccc(OCCO)c(OCCO)c4)oc4cc(OCCO)cc(O)c4c3=O)[C@H](O)[C@@H](O)[C@@H]2O)[C@H](O)[C@H](O)[C@H]1O [Troxerutin]	-0.145 (inactive)
CC(C)=CCC[C@](C)(O[C@@H]1O[C@H](CO)[C@@H](O)[C@H](O)[C@H]1O)[C@H]1CC[C@]2(C)[C@@H]1[C@H](O)C[C@@H]1[C@@]3(C)CC[C@H](O[C@@H]4O[C@H](CO)[C@@H](O)[C@H](O)[C@H]4O[C@@H]4O[C@H](CO)[C@@H](O)[C@H](O)[C@H]4O)C(C)(C)[C@@H]3CC[C@]12C [Ginsenoside Rd]	0.03 (inactive)
Oc1cc(O)c2c(c1)O[C@H](c1ccc(O)c(O)c1)[C@H](O)C2 [Epicatechin]	0.0727 (inactive)
C[C@H](CCC(=O)O)[C@H]1CC[C@H]2[C@@H]3[C@H](O)C[C@@H]4C[C@H](O)CC[C@]4(C)[C@H]3C[C@H](O)[C@]12C [Cholic Acid]	-0.419 (inactive)
CC(=O)c1c(O)cc(O)cc1O [Phloracetophenone]	0.00993 (inactive)

SMILES	inhibition of cell viability
C[N+](C)(C)CC(O)CC(=O)[O-] (racemic) [DL-Carnitine]	0.00503 (inactive)
CCCCOC(=O)c1ccc(O)cc1 [Butylparaben]	0.197 (inactive)
O=C(O)c1cc(=O)[nH]c(=O)[nH]1 [Orotic acid]	-0.0262 (inactive)
O=C1C[C@@H](c2ccc(O)cc2)Oc2cc(O)cc(O)c21 [Naringenin]	-0.726 (inactive)
O=C(O)c1cc(O)ccc1O [Gentisic acid]	-0.166 (inactive)
Cc1c(S(=O)(=O)O)oc2c1C(=O)C(=O)c1c-2ccc2c1CCCC2(C)C [Tanshinone IIA-sulfonic sodium]	-0.0961 (inactive)
C[C@@H]1C(=O)O[C@H]2C[C@@]34[C@H]5C[C@@H](C(C)(C)C)[C@]36[C@@H](OC(=O)[C@@H]6O)O[C@@]4(C(=O)O5)[C@]21O [Ginkgolide A]	-0.028 (inactive)
COc1c(C)c2c(c(O)c1C/C=C(\C)CCC(=O)O)C(=O)OC2 [Mycophenolic acid]	0.841 (active)
CC[C@H](C)[C@H](N)C1=N[C@H](C(=O)N[C@@H](CC(C)C)C(=O)N[C@H](CCC(=O)O)C(=O)N[C@H](C(=O)N[C@H]2CCCCNC(=O)[C@H](CC(N)=O)NC(=O)[C@@H](CC(=O)O)NC(=O)[C@H](Cc3cnc[nH]3)NC(=O)[C@@H](Cc3ccccc3)NC(=O)[C@H]([C@@H](C)CC)NC(=O)[C@@H](CCCN)NC2=O)[C@@H](C)CC)CS1 [Bacitracin]	-0.0913 (inactive)
CCOC(=O)/C=C/c1ccc(O)c(OC)c1 [Ethyl ferulate]	-0.0133 (inactive)
C#C[C@]1(O)CC[C@H]2[C@@H]3CCc4cc(O)ccc4[C@H]3CC[C@@]21C [Ethynyl estradiol]	0.639 (active)
CC1(C)CC[C@]2(C(=O)O)CC[C@]3(C)C(=CC[C@@H]4[C@@]5(C)CCC(=O)C(C)(C)[C@@H]5CC[C@]43C)[C@@H]2C1 [Oleanonic Acid]	0.342 (inactive)
Oc1cc(O)c2c(c1)O[C@H](c1cc(O)c(O)c(O)c1)[C@H](O)C2 [Epigallocatechin]	-0.059 (inactive)
COc1ccc(/C=C/C(=O)O)cc1O [Isoferulic acid]	-0.0461 (inactive)
CC1(C)C2CCC1(C)C(O)C2 (configuration not stated) [Borneol]	0.16 (inactive)
N[C@@H](Cc1c[nH]c2ccccc12)C(=O)O [L-Tryptophan]	-0.199 (inactive)
O=C(O[C@@H]1Cc2c(O)cc(O)cc2O[C@@H]1c1ccc(O)c(O)c1)c1cc(O)c(O)c(O)c1 [(-)-Epicatechin gallate]	0.121 (inactive)
Nc1ncnc2c1ncn2[C@@H]1O[C@H](CO)C[C@H]1O [Cordycepin]	-0.154 (inactive)

— the supplement of paper PMC11634586
